Among the data in the supplement of paper PMC13380429 are SARS-CoV-2 infection rate values, retold here.

Values without a mark were called inactive.

For this assay, the system named is Vero E6 infected with SARS-CoV-2. Kind of assay: SARS-CoV-2 infection rate relative to infected DMSO; higher = more infection, active = 60 or less. The settings on record: 24 h.
In the case of `CCCCC/C=C\C/C=C\CCCCCCCC(=O)NCCCC(=O)O` [GABA-linoleamide] (10 µM), the SARS-CoV-2 infection rate was 97.5%.
The same measure for `CC(C)(CO)Cc1cc(C(C)(C)C)c(O)c(C(C)(C)C)c1` (10 µM): 108%.
For `N=C(N)NCCC[C@H](NC(=O)c1sccc1NS(=O)(=O)c1cccc2nsnc12)C(=O)O` (10 µM) the value was 108%; for `O=C(O)CCC(=O)c1ccc(-c2ccccc2)cc1` [fenbufen] (10 µM), 104%.
Regarding `O=C1CN(/N=C/c2ccc([N+](=O)[O-])o2)C(=O)N1` [nitrofurantoin] (10 µM), the SARS-CoV-2 infection rate was 112%.
With `CCOC(=O)Nc1ccc(NCc2ccc(F)cc2)nc1N` [flupirtine] (10 µM), the SARS-CoV-2 infection rate is 99%.
For `O=C(Cc1cccc(OC(F)(F)F)c1)Nc1ccc(CCCCc2nnc(NC(=O)Cc3ccccn3)s2)nn1` (10 µM) the value was 104%; for `CC(C)=CCC/C(C)=C/CC/C(C)=C/CSc1ccccc1C(N)=O` [farnesyl-thiosalicylic-acid-amide] (10 µM), 110%.
